From publication PMC4336329 (PLoS ONE, 2015)
Out of some 310,000 compounds screened, about 14,000 (4.5%) showed an effect of 50% or more. Effects have a minus sign here. The list comes from a sample in which strong results are over-represented; it also holds similar structures and randomly drawn compounds. Where a SMILES comes first, the peptide text is derived from it. The star is where a group is joined. Cbz = O=C(OCc1ccccc1)*

These molecules were tested against human ether-à-go-go-related gene (hERG) potassium channel (human, UniProt Q12809) (assay: primary screen, population patch clamp on CHO cells stably expressing hERG; higher = less effect of the substance).
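Also: peak tail current of the secondary pulse compared with the same well before compound.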

Chain of human ether-à-go-go-related gene (hERG) potassium channel (Q12809 whole entry, looked up): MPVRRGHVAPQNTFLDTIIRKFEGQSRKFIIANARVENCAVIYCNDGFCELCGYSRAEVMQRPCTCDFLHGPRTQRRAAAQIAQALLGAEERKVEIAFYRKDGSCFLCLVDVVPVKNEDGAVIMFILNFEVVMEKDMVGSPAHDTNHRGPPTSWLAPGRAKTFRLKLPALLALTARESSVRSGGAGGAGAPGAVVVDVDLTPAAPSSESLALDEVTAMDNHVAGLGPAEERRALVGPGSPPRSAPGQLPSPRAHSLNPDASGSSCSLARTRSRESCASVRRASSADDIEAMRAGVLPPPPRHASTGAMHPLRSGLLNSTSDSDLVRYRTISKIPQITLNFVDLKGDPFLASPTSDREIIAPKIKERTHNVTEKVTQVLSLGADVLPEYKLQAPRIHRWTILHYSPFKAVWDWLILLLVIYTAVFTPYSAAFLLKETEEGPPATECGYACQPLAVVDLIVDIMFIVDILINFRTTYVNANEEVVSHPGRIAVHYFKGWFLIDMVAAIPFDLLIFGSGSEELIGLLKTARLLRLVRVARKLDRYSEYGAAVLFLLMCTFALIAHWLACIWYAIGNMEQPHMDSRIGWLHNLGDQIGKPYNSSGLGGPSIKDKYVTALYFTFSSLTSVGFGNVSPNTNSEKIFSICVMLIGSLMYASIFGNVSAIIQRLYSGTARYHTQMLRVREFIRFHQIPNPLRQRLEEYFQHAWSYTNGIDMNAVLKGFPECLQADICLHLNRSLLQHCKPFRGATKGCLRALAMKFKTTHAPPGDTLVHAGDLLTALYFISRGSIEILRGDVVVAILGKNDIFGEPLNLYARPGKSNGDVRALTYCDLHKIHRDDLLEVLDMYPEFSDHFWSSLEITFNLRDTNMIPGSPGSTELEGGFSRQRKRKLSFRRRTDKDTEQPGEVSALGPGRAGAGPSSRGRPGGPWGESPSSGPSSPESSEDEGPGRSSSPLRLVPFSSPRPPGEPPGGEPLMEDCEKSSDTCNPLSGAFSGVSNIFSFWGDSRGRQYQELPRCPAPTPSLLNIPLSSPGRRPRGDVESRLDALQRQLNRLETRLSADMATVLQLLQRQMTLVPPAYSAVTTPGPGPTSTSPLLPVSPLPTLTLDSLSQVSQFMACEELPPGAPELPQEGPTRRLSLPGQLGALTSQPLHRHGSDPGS

Compound	hERG current change (%, negative = inhibition) at 10uM [%]
CC1(C)CC(=O)C=C(C(=O)N2CCCC(C(=O)c3cccc(Cl)c3)C2)O1 (stereo not drawn)	-31
COc1ccc(NC(=O)CSc2ncn[nH]2)c([N+](=O)[O-])c1	-4.71
O=C(COC(=O)c1ccc(NS(=O)(=O)c2ccc3c(c2)OCCO3)cc1)NC1CC1	-1.56
COc1cccc(CC2(CO)CCCN(Cc3c(C)cc(C)cc3-n3cccn3)C2)c1 (stereo not drawn)	-84.4
COc1cc(/C=N/NC(=O)CNC(=O)c2ccc3c(c2)OCCO3)ccc1O	1.98
CN1CCN(CC(=O)Nc2ccccc2[N+](=O)[O-])CC1	-13.2
COc1ccc(C(=O)C2CCCN(C(=O)C3CCOCC3)C2)c(C)c1 (stereo not drawn)	27
Cc1nc(C(=O)Nc2ccc(F)cc2)nn1-c1ccc([N+](=O)[O-])cc1	-67.4
Cc1oc(C(C)(C)C)cc1C(N)=O	12.7
CCOC(=O)Cc1csc(NC(=O)C(C)c2ccc([N+](=O)[O-])cc2)n1 (stereo not drawn)	-55.9
COc1ccc(C(=O)NCC(=O)NCC(=O)OCC(=O)c2ccc(Br)cc2)cc1	15.3
CC(C)C1CC(CCNCc2ccc(N(C)C)cc2)(c2ccccc2)CCO1 (stereo not drawn)	-24.6
CSc1ccc(C(=S)N2CCN(Cc3ccccc3)CC2)cc1	-50.4
CC(C)c1nnc(NC(=O)c2cnccn2)s1	16.2
O=C(CN(Cc1ccco1)S(=O)(=O)c1cccs1)Nc1ccccc1C(F)(F)F	-32.8
O=C(CCl)N1CCN2C(=O)c3ccccc3C12c1ccc(Cl)cc1 (stereo not drawn)	-1.56
CCOc1ccc(C(=O)OC2CCCN(C)C2)cc1.Cl (stereo not drawn)	-18.1
COc1cc(/C=C/C(=O)O)ccc1OCc1ccc([N+](=O)[O-])cc1	21.8
CCOCCCNC(=O)c1cn(CC)c2ccc(S(=O)(=O)N3CCC(C)CC3)cc2c1=O	-22.6
CCCCN1C(=O)NC(=O)C2(Cc3c(nc4ccccn4c3=O)N3CCc4ccccc4C32)C1=O (stereo not drawn)	-16.6
CCC/C=N/Nc1nnc(Cc2ccc(OC)c(OC)c2)c(=O)[nH]1	27.2
NC(=O)COc1cccc(/C=N/NC(=O)c2ccc(-n3cccc3)cc2)c1	13.5

Compound	hERG current change (%, negative = inhibition) at 10uM [%]
CC(=O)NC1=C(NC2CCS(=O)(=O)C2)C(=O)c2ccccc2C1=O (stereo not drawn)	18.4
COc1ccccc1N1CCN(Cc2ccc(OC)c(OC)c2OC)CC1	-35.8
COc1ccc(C2=NS(=O)(=O)N(C)C(C(=O)NCc3ccccn3)=C2)cc1OC	-4.15
CCCc1sc(N/N=C/c2ccccn2)nc1-c1ccc(Br)cc1	5.39
COc1cccc(CN2CCN(Cc3cccc(F)c3)CC2)c1.O=C(O)C(=O)O	-6.47
CCC(C(=O)NCc1cccs1)n1nc(C)n2c(cc3occc32)c1=O (stereo not drawn)	0.0905
Cc1c(C(=O)NC(C)c2ccncc2)oc2ccccc12 (stereo not drawn)	-29.7
Cc1[nH]c(C)c(S(=O)(=O)Nc2ccc(OC(F)(F)F)cc2)c1C(=O)N1CCCCC1	-7.79
CCCOc1cccc(C2C(C(=O)c3ccc(C)o3)=C(O)C(=O)N2CCN2CCOCC2)c1 (stereo not drawn)	10.5
COC(=O)c1cn(Cc2cccnc2)c(=O)c2ccccc12	3.15
COc1ccc(N2CCN(S(=O)(=O)c3cc4c5c(c3)C(C)C(=O)N5CCC4)CC2)cc1 (stereo not drawn)	3.36
CN1C(=O)C(C)(C)c2cc(S(=O)(=O)N3CCCC(C(=O)NCc4ccc(Cl)cc4)C3)ccc21 (stereo not drawn)	-8.2
O=C(O)CCC(NC(=O)C1CCCN1C(=O)OCc1ccccc1)C(=O)O (stereo not drawn) (Cbz-Pro-Glu-OH; configuration not given here)	14
O=C(C1COc2ccccc2O1)N1CCN(c2nc3ccc([N+](=O)[O-])cc3s2)CC1 (stereo not drawn)	-29.8
COc1cc(SC)ccc1C(=O)Nc1ccc(Br)cn1	14.4
COc1ccc(-c2nc3ccc(N4CCN(C)CC4)cc3c(=O)[nH]2)cc1	8.45
COc1cc(OC)cc(C(=O)NCCNC(=O)c2ccccn2)c1	14.3
Cc1ccc2c(c1)c1c3n2CCN=C3CCC1.Cl	-76.3
O=C(c1cccn2c(=O)c3ccccc3nc12)N1CCC2(CC1)OCCO2	5.98
O=C(CCCn1c(=O)c2sccc2n(Cc2ccc(F)cc2)c1=O)NCc1ccco1	-30.2
CCC1CCCCN1CCNC(=O)CNS(=O)(=O)c1ccc2nc(C)sc2c1 (stereo not drawn)	10.5
O=C(NC1CCCc2ccccc21)C1CCN(c2c3c(nc4ncnn24)CCC3)CC1 (stereo not drawn)	-31.3

Compound	hERG current change (%, negative = inhibition) at 10uM [%]
COc1ccc(N)c2c1C(=O)c1ccccc1C2=O	-10.4
CCc1ccc(OCC(=O)NCCN(C)C)c(Br)c1	-58.4
O=C(NCC1CC1)c1ccc(Oc2cc(Cl)cc(Cl)c2)o1	-33.7
Brc1cc(Br)c2ncnc(N3CCCCC3)c2c1	-11.8
COc1ccc(/C=C(/NC(=O)c2ccc([N+](=O)[O-])cc2)C(=O)NCCCN(C)C)cc1	-93.4
COc1ccc(N(C(C)C(=O)NCCSCc2cccc(Cl)c2)S(C)(=O)=O)cc1 (stereo not drawn)	-13.3
CCOCCCNCc1cc(Br)ccc1OCc1ccccc1	-68.1
CCN1CCCC1CNc1ncnc2c1[nH]c1ccc(Cl)cc12 (stereo not drawn)	-77.1
Cc1sc2ncnc(N(C)Cc3ccco3)c2c1C	-4.64
Cl.N=c1n(Cc2ccc(Cl)cc2)c2ccccc2n1CC(O)c1ccco1 (stereo not drawn)	-64.1
COCCNC(=O)C1CC(=O)N(c2ccc(OC)cc2)C1c1ccc(OC)cc1 (stereo not drawn)	9.03
O=C(CSc1nnc(NC(=O)c2ccco2)s1)NC1CCCC1	18.6
C/C(=N\OCc1ccc(C#N)cc1)c1ccc(S(=O)(=O)N(C)C)cc1	-52.7
C/C(=N\NC(=O)c1ccc(NS(=O)(=O)c2cccs2)cc1)c1ccccc1	22.3
O=C1c2ccccc2NC(c2cccc(F)c2)N1Cc1ccco1 (stereo not drawn)	-48.6
COc1ccc(-c2n[nH]c(=S)n2-c2ccc(C)cc2)cc1	8.3
O=C1CCN(CCc2ccccc2)CCN1[C@H](CSc1ccccc1)Cc1ccccc1	-77.1
C/C(=N\NC(=O)C1CC1)c1ccccc1O	0.248
O=C(CSc1ccccc1C(=O)NCc1ccccc1)NC1CCCCCCC1	-8.1
O=C(CSc1ccccc1)NCC1(N2CCCCC2)CCCCC1	-0.798
C=CCn1c(SCc2cc(=O)n3ccsc3n2)nc2scc(C3CC3)c2c1=O	-9.75
COc1ccc(-n2c(-c3ccc(Br)cc3)nc(=S)c3c2CCCC3)cc1	-1.32

Compound	hERG current change (%, negative = inhibition) at 10uM [%]
O=C(CN1CCC(n2nnc3cc(C(F)(F)F)ccc32)CC1)NCc1cccs1	-74.5
CN(C)CCCN(C(=O)c1ccc(S(=O)(=O)N(C)C2CCCCC2)cc1)c1nc2ccc(F)cc2s1.Cl	-71.9
CCCCn1c(NC(=O)c2ccc(F)cc2)c(C#N)c2nc3ccccc3nc21	6.88
CN(CC(=O)Nc1ccc(Cl)cc1)C(=O)COc1ncnc2ccccc12	-8.52
O=S(=O)(NCc1ccccc1)[C@@H]1CC2C=CC1C2 (stereo partly drawn)	1.81
COc1cc(SC)ccc1C(=O)OCC(=O)NC1CC1	7.53
Cc1cc(C)c2c(c1)c(C)cc1nnc(SCC(=O)NCc3ccco3)n12	-8.05
CCCC(c1nnnn1Cc1ccc(OC)cc1)N1CCN(C(=O)c2ccco2)CC1 (stereo not drawn)	-51.3
CCn1c(SCC(=O)Nc2oc(-c3ccccc3)c(-c3ccccc3)c2C#N)nnc1-c1cc(OC)cc(OC)c1	-5.33
O=C(CCc1ccccc1)Nc1ccnn1C1CCN(Cc2ccc(OCCO)cc2)CC1	-65.3
CCCOc1ccccc1N/C(=N/c1nc(C)cc(C)n1)NC(=O)COc1ccc(OC)cc1	-10
CCOc1ccccc1NC(=O)CSc1nc2ccccc2c(=O)n1CC1CCCO1 (stereo not drawn)	-68
CC(CNC(=O)CCC(=O)N1CCOc2ccc(Cl)cc21)c1ccccc1 (stereo not drawn)	-40.6
CC(C)OCCCN(C)C1CCN(S(=O)(=O)c2ccc(-c3cc(C(F)(F)F)no3)s2)CC1	-54.6
Cc1ccccc1C(=O)NC(=S)NCc1cccnc1	31.9
COc1cc(CN2CCCC(N3CCN(c4ccccc4C)CC3)C2)ccc1O (stereo not drawn)	-27
CC(=O)Nc1ccc(CN2CCC(CO)(CCOc3ccccc3)CC2)cc1	-69.9
CC1CCN(CC(=O)Nc2ccccc2-c2ccccc2)CC1	-25.1
OCC1CCCN1C(=S)Nc1ccccc1 (stereo not drawn)	3.84
CN(C)CCNc1oc(-c2cccc(Cl)c2)nc1C#N	-36.2
COc1cc(/C=C2\S/C(=N/S(=O)(=O)c3ccccc3)NC2=O)c([N+](=O)[O-])cc1OC	4.25
